This note sets out measurements from ChEMBL document CHEMBL2218924, “A broad activity screen in support of a chemogenomic map for kinase signalling research and drug discovery” (Biochem J, 2013).

The target of experiment [1] is T1, Serine/threonine-protein kinase BRSK2 (Homo sapiens) (UniProt Q8IWQ3).
T1 sequence (whole entry): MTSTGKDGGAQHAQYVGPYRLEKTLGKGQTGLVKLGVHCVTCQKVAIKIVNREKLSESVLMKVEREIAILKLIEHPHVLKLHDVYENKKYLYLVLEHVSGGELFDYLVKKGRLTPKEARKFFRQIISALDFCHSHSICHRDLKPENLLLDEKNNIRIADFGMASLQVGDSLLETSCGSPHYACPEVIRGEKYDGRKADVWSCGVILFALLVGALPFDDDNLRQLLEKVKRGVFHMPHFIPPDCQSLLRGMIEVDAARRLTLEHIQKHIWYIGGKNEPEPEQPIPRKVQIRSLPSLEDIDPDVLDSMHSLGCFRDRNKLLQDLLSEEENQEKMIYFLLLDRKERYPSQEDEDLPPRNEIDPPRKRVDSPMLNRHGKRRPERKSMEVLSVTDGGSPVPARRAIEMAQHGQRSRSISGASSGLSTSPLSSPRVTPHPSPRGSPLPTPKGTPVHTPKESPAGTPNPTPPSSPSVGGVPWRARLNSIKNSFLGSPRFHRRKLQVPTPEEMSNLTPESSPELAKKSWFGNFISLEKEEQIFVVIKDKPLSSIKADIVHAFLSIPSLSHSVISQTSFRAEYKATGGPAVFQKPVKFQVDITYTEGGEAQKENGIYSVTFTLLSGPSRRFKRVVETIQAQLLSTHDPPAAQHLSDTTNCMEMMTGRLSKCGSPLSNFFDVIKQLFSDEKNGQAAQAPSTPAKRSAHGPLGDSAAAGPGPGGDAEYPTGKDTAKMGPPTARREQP
The following applies: at 1 µM.

Experiment [2] addresses T2, Cyclin-dependent kinase 1/cyclin B1 (Homo sapiens) (UniProt P06493+P14635). The following applies: at 1 µM.
Experiment [3] concerns the target T2, Cyclin-dependent kinase 1/cyclin B1 (Homo sapiens). The following applies: at 10 µM.
For experiment [4], the target named is T3, Cyclin-dependent kinase 2/cyclin E (Homo sapiens) (UniProt P24864+P24941+O96020). The following applies: at 1 µM.
The target in experiment [5] is T3, Cyclin-dependent kinase 2/cyclin E (Homo sapiens). The following applies: at 10 µM.
Experiment [6] has as its target T4, CDK3/cyclin E (Homo sapiens) (UniProt P24864+O96020+Q00526). The following applies: at 1 µM.
The target of experiment [7] is T4, CDK3/cyclin E (Homo sapiens). The following applies: at 10 µM.
The target in experiment [8] is T5, Cyclin-dependent kinase 5/CDK5 activator 1 (Homo sapiens) (UniProt Q00535+Q15078). The following applies: at 1 µM.
T5 sequence (Q00535 whole entry): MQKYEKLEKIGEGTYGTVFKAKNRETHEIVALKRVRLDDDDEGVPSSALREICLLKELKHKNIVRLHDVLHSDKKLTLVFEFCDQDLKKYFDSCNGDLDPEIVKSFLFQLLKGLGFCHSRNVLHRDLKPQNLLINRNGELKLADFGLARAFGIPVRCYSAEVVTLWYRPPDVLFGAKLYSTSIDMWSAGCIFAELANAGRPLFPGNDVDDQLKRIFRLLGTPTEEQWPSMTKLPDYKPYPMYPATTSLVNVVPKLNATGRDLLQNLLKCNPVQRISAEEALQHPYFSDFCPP
T5 sequence (Q15078 99-307 partner limits assumed): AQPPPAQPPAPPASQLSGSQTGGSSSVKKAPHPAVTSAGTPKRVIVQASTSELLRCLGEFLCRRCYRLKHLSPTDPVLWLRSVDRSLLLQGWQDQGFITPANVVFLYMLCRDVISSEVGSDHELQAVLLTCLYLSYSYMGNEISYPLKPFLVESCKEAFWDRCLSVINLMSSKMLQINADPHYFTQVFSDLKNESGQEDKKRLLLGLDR
The target of experiment [9] is T5, Cyclin-dependent kinase 5/CDK5 activator 1 (Homo sapiens). The following applies: at 10 µM.
For experiment [10] the target is unchanged. The following applies: at 1 µM. The source holds these as a separate data set.
The target is the same in experiment [11]. The following applies: at 10 µM. This is another data set of the same source.
Experiment [12] concerns the target T6, CDK6/cyclin D3 (Homo sapiens) (UniProt P30281+Q00534). The following applies: at 1 µM.
Experiment [13] has as its target T6, CDK6/cyclin D3 (Homo sapiens). The following applies: at 10 µM.
For experiment [14], the target named is T7, Cyclin-dependent kinase 7/ cyclin H (Homo sapiens) (UniProt P51946+P50613). The following applies: at 1 µM.
Experiment [15] addresses T7, Cyclin-dependent kinase 7/ cyclin H (Homo sapiens). The following applies: at 10 µM.
Experiment [16] has as its target T8, Serine/threonine-protein kinase BRSK1 (Homo sapiens) (UniProt Q8TDC3).
T8 sequence (whole entry): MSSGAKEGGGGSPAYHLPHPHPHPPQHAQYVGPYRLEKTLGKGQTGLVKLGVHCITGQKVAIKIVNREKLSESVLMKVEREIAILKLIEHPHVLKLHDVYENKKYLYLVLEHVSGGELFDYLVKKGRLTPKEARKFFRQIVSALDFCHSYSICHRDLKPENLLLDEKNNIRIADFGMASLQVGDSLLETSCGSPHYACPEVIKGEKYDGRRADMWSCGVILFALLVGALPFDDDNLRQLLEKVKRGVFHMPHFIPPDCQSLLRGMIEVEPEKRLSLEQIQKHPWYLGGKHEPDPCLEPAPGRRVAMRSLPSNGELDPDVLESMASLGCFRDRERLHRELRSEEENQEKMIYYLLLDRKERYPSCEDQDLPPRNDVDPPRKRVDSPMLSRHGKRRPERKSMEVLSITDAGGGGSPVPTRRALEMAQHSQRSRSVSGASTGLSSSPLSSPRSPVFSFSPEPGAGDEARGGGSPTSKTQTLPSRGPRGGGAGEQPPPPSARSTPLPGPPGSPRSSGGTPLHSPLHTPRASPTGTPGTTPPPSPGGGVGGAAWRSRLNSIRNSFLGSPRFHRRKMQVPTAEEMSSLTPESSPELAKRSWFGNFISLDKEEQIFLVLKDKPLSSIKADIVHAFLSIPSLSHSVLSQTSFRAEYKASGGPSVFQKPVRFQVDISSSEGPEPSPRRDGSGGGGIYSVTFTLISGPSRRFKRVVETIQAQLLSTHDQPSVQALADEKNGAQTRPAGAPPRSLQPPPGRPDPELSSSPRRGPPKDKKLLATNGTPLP
The following applies: at 1 µM.

Experiment [17] has as its target T8, Serine/threonine-protein kinase BRSK1 (Homo sapiens). The following applies: at 10 µM.
The target in experiment [18] is T9, Cyclin-dependent kinase 2/cyclin A (Homo sapiens) (UniProt P24941+P20248+P78396). The following applies: at 1 µM.
Experiment [19] addresses T9, Cyclin-dependent kinase 2/cyclin A (Homo sapiens). The following applies: at 10 µM.

SMILES strings stand for the structures.

T2 sequence (P06493 whole entry, looked up): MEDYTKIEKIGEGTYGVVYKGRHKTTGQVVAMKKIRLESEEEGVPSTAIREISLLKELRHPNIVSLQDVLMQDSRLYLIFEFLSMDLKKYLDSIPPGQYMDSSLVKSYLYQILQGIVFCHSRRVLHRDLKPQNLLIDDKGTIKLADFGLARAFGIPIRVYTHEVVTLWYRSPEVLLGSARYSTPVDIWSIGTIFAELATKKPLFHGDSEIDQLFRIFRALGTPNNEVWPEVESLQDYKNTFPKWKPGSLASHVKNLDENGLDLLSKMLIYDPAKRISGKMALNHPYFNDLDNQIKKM
T2 sequence (P14635 whole entry, looked up): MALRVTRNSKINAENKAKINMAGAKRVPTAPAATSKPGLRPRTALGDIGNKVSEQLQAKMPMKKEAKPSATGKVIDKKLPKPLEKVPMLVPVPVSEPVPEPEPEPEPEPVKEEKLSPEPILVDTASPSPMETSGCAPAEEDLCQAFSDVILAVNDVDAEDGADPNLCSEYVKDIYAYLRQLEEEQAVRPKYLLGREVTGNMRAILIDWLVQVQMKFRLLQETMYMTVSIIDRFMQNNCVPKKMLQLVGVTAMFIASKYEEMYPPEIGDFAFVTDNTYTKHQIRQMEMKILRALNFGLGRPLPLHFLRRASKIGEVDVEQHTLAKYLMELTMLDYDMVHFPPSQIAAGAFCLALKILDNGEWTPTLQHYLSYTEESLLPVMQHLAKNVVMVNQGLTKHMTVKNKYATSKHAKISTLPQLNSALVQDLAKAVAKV
T4 sequence (O96020 whole entry, looked up): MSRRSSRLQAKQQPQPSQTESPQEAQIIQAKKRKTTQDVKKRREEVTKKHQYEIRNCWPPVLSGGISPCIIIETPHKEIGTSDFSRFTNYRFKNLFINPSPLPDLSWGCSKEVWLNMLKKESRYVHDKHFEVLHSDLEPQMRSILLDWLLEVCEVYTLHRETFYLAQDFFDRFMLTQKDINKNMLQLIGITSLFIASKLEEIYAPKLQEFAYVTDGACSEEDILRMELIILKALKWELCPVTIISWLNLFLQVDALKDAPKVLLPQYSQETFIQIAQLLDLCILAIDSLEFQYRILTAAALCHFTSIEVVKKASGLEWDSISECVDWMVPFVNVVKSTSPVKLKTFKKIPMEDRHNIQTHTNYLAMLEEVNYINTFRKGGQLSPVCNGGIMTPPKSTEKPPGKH
T4 sequence (P24864 whole entry, looked up): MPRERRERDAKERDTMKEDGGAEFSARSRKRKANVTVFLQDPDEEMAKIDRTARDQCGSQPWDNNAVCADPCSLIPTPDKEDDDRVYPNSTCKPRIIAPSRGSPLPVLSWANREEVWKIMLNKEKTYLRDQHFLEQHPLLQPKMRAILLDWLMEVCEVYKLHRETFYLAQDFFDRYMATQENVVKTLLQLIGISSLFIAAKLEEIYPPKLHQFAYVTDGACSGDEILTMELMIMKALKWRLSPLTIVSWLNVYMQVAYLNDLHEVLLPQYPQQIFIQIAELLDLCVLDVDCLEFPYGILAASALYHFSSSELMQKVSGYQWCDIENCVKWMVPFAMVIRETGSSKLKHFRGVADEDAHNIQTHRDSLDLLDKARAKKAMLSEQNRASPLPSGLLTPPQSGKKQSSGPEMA
T4 sequence (Q00526 whole entry, looked up): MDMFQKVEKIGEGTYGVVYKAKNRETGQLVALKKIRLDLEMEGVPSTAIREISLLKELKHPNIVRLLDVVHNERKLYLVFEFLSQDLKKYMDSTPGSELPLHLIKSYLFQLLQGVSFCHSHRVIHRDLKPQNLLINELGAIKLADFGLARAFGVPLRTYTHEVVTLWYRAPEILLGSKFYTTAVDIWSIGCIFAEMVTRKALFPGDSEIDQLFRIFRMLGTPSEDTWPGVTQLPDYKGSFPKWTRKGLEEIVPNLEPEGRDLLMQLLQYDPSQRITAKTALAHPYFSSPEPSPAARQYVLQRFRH

As to `COc1cc2c(cc1OC)-c1n[nH]c(Nc3cccc(F)c3)c1C2`, the residual activity was found to be 104% in [1]; 114% in experiment [2]; 103% in experiment [3]; 98% in experiment [4]; 68% in experiment [5]; 78% in experiment [6]. The residual activity in experiment [7] was determined as 46%; in [8], 82%; in experiment [9], 53%; in [10] it was 81%; in experiment [11], 61%; in [12] it was 76%. For the same molecule, the residual activity stood at 71% in experiment [13], 83% in experiment [14] and 75% in experiment [15].
In the case of `COc1cc2ncnc(Nc3cccc(Cl)c3)c2cc1OC`, the residual activity in experiment [16] came out at 14%; in experiment [17], 17%; in experiment [18] it was 138%; in [4] it was 109%; in experiment [5], 105%; in experiment [6], 105%. In addition, the residual activity was 113% in experiment [8], 107% in experiment [9] and 100% in experiment [13].
In the case of `O=C1Cc2c([nH]c3ccc(Br)cc23)-c2ccccc2N1`, the residual activity in experiment [16] was 64%; in experiment [17], 37%; in experiment [2] it was 52%; in experiment [3], 9%; in [4], 36%; in experiment [5], 2%. The residual activity in [6] was found to be 54%; in experiment [7], 9%; in experiment [10], 47%; in [11] it was 9%; in experiment [12], 78%; in experiment [13], 30%. Further, the residual activity in experiment [14] turned out to be 91%; in experiment [15] it was 80%.
In the case of `CC(C)[C@H](CO)Nc1nc(Nc2cc(N)cc(Cl)c2)c2ncn(C(C)C)c2n1`, the residual activity turned out to be 91% in experiment [16]; 75% in [17]; 20% in [10]; 2% in experiment [11]; 43% in experiment [14]; 6% in experiment [15].
Turning to `CCCCc1c(-c2ccc(O)cc2)[nH]c2nccnc12`, the residual activity in experiment [16] turned out to be 88%; in experiment [17], 88%; in experiment [2], 29%; in experiment [3], 18%; in experiment [4], 20%; in experiment [5], 16%. The residual activity in [6] was 29%; in experiment [7], 6%; in experiment [12] it was 89%; in experiment [13] it was 33%; in experiment [14], 78%; in experiment [15], 51%.
Consider `Cn1sc(=O)n(Cc2ccccc2)c1=O`, for which the residual activity in experiment [16] was 86%; in experiment [17], 83%; in experiment [18] it was 79%; in experiment [19] it was 79%; in experiment [4], 96%; in experiment [5], 95%. The residual activity in experiment [6] came to 83%; in [7], 79%; in [8], 81%; in [9] it was 81%; in [10], 97%; in experiment [11] it was 97%. The residual activity was determined as 89% in experiment [12], 82% in [13], 99% in [14] and 86% in [15].
In the case of `NC(=O)c1cccc(-c2cc(Nc3ccc(OC(F)(F)F)cc3)ncn2)c1`, the residual activity was determined as 139% in [18]; 94% in experiment [19]; 93% in experiment [8]; 65% in experiment [9]; 91% in experiment [15].
Regarding `NCCNc1ncc(C(N)=O)c(Nc2cccc(C(F)(F)F)c2)n1`, the residual activity was 43% in experiment [3]; 131% in experiment [18]; 65% in [19]; 47% in experiment [5]; 77% in experiment [8]; 25% in [9]. Also, the residual activity came to 70% in experiment [10], 33% in experiment [11], 78% in experiment [14] and 49% in experiment [15].
On to `CC(C)N(CCC(=O)c1ccc2ccccc2c1)Cc1ccccc1`, for which the residual activity was 87% in experiment [16]; 86% in [6]; 77% in experiment [7]; 87% in [8]; 79% in experiment [10]; 81% in experiment [11]. In addition, the residual activity was 87% in [12], 78% in experiment [13], 83% in [14] and 82% in experiment [15].
`O=C1Nc2ccccc2/C1=C\c1c(Cl)[nH]c2ccccc12`: the residual activity in experiment [17] amounted to 46%; in [3], 68%; in experiment [18], 83%; in experiment [19], 57%; in experiment [4], 82%; in [5], 58%. Moreover, the residual activity in experiment [7] was 55%; in experiment [9] it was 40%; in [11] it was 40%; in [13], 32%; in experiment [15], 59%.
